Experimental data reported in PubChem BioAssay (Tox21).
Where “and” joins values, the source holds several entries; their conditions need not be identical. Equal values may be shown once. Inconclusive results are not listed. Calls of active or inactive are those of the source. Unless noted, calls follow the shape of the dose curve; as a rule, active = well fitted curve in the direction sought with a large enough effect in the repeat runs; inconclusive = weak or mixed curves; inactive = no such curve, though single readings can be large; an effect the other way counts as inactive or inconclusive.

Key:
[1] = qHTS assay to test for compound auto fluorescence at 590 nm (red) in HepG2 cells (AID 720674)
Summary of the method: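 Compound auto-fluorescence is scored relative to Rose Bengal sodium, measured at 540/590 nm in live HepG2 cultures after 1 hr compound contact (37 C, 5% CO2).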

[2] = qHTS assay to identify small molecule agonists of the RXR signaling pathway - cell viability counter screen (AID 1159529); also: nearly all actives have a fitted effect of over 50% in size; also: potency is read from the fitted curve at half-maximal effect;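 as to activity change, negative = cytotoxicity: HEK 293T cells carrying an RXR-alpha UAS beta-lactamase reporter; series mostly up to about 77 µM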
Summary of the method: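 Counter screen: CellTiter-Glo luminescence. Cells: RXR-alpha-UAS-bla HEK 293T. Medium: 2% charcoal-stripped FBS. Treatment: 16 h, 37 C. Reagent incubation: 30 min, RT.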

[3] = qHTS assay to identify small molecule antagonists of the retinoid acid receptor (RAR) signaling pathway - cell viability counter screen (AID 1159551); also: nearly all actives have a fitted effect of over 35% in size; also: potency is read from the fitted curve at half-maximal effect
Summary of the method: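 Cells (C3RL4) are plated, incubated overnight, dosed with compound in DMSO, then given retinol at 1 uM final. After 6 h at 37 C, CellTiter-Glo is added and luminescence read following 30 min at room temperature.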

[4] = molecular target: Nuclear receptor subfamily 1 group I member 3 (Homo sapiens) (UniProt Q14994); test: qHTS assay to identify small molecule agonists of the constitutive androstane receptor (CAR) signaling pathway (AID 1224839); also: nearly all actives have a fitted effect of over 15% in size; also: potency is read from the fitted curve at half-maximal effect;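 as to activation: HepG2 cells stably carrying human CAR and a CYP2B6 luciferase reporter; series mostly up to about 92 µM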
Summary of the method: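 Readout: firefly luciferase luminescence via ONE-Glo. System: HepG2 double-stable for hCAR and CYP2B6-2.2kb. Conditions: 15-point compound titration, PK11195 at 0.75 uM final, 24 h incubation.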

[5] = qHTS assay to identify small molecule agonists of the estrogen receptor beta (ER-beta) signaling pathway - cell viability counter screen (AID 1259380); also: nearly all actives have a fitted effect of over 30% in size; also: potency is read from the fitted curve at half-maximal effect
Summary of the method: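 Cytotoxicity is measured in parallel with the reporter screen: after 16 hr compound exposure at 37C and a 2 hr LiveBLAzer step, CellTiter-Glo is added to the same ER-beta-UAS-bla HEK293T wells and luminescence read after 30 min.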

[6] = qHTS assay to identify small molecule antagonists of the estrogen receptor beta (ER-beta) signaling pathway - cell viability counter screen (AID 1259382); also: nearly all actives have a fitted effect of over 55% in size; also: potency is read from the fitted curve at half-maximal effect;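 as to activity change, negative = cytotoxicity: HEK293T cells carrying ER-beta-UAS-bla reporter stimulated with estradiol; series mostly up to about 92 µM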
Summary of the method: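 Cytotoxicity counter screen multiplexed with the beta-lactamase antagonist assay: GripTite HEK293T ER-beta-bla cells were treated 16 hr with test chemicals in the presence of 1nM 17-beta-estradiol, and viability was measured by CellTiter-Glo.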

[7] = qHTS assay to identify small molecule antagonists of the progesterone receptor (PR) signaling pathway - cell viability counter screen (AID 1346798); also: nearly all actives have a fitted effect of over 50% in size; also: potency is read from the fitted curve at half-maximal effect; as to activity change, negative = cytotoxicity: series mostly up to about 92 µM
Summary of the method: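 CellTiter-Glo luminescence; PR-UAS-bla HEK293T, 3,000 cells/well; compound + R5020, 16 hr, 37C/5% CO2; 30 min RT before read.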

[8] = Human pregnane X receptor (PXR) small molecule agonists, qHTS cell viability counter screen (AID 1346977); also: nearly all actives have a fitted effect of over 50% in size; also: potency is read from the fitted curve at half-maximal effect
Summary of the method: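 Viability counter screen: CellTiter-Fluor signal in PXR-Luc HepG2 cells, 24hr compound exposure, 37C, 5% CO2.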

[9] = Caspase-3/7 induction in CHO-K1 cells by small molecules, qHTS cell viability counter screen (AID 1346979); also: nearly all actives have a fitted effect of over 35% in size; also: potency is read from the fitted curve at half-maximal effect
Summary of the method: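 Viability readout by fluorescence (CellTiter-Fluor) on wild-type CHO-K1 cells exposed for 16hr at 37C and 5% CO2 to compounds delivered in DMSO; reagent incubated 1hr before reading.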

[10] = Caspase-3/7 induction in HepG2 cells by small molecules, qHTS cell viability counter screen (AID 1346981); also: nearly all actives have a fitted effect of over 30% in size; also: potency is read from the fitted curve at half-maximal effect; as to activity change, negative = cytotoxicity: series mostly up to about 92 µM
Summary of the method: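 Cell viability is measured as a cytotoxicity counter screen alongside the Caspase-Glo 3/7 readout in identical wells. Wild-type HepG2 cells are treated with test compounds for 16 hr at 37 C before CellTiter-Fluor addition and a 1-hr incubation.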

[11] = qHTS assay to identify small molecule agonists of the hypoxia (HIF-1) signaling pathway - cell viability counter screen (AID 1224844; calls by dose curve; also: nearly all actives have a fitted effect of over 50% in size; also: potency is read from the fitted curve at half-maximal effect)
Summary of the method: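 Cytotoxicity was measured in parallel with the HRE-driven beta-lactamase readout: after 17 hrs of compound exposure at 37C, HRE-bla ME-180 cells received CellTiter-Glo and luminescence was recorded 30 min later.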

[12] = qHTS RealTime-Glo MT Cell Viability Assay in HEK293 cells - 16 hour (AID 1224872); also: nearly all actives have a fitted effect of over 50% in size; also: potency is read from the fitted curve at half-maximal effect; as to activity change, negative = cytotoxicity: top concentration of the series differs between compounds
Summary of the method: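 HEK293 cells seeded with NanoLuc/prosubstrate reagent, rested 5 h at 37 C, then dosed and kept at 37 C up to 40 h. Nonlytic real-time luminescence from viable cells read at 0, 8, 16, 24, 32 and 40 h.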

[13] = qHTS RealTime-Glo MT Cell Viability Assay in HepG2 cells - 8 hour (AID 1224873); also: nearly all actives have a fitted effect of over 55% in size; also: potency is read from the fitted curve at half-maximal effect
Summary of the method: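 HepG2 cells mixed with RealTime-Glo MT reagents (NanoLuc plus cell-permeant prosubstrate) were seeded at 600 cells/well, incubated 5 h at 37 C/5% CO2, then pinned with compounds in DMSO; nonlytic luminescence tracked viability during 40 h treatment.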

[14] = A CellTox Green Cytotoxicity Assay to monitor cytotoxicity in HEK293 cells - 24 hour (AID 1224875); also: nearly all actives have a fitted effect of over 45% in size; also: potency is read from the fitted curve at half-maximal effect; as to activity change: series mostly up to about 77 µM
Summary of the method: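 Cells (HEK293, 600/well) and dye reagent are dispensed together. After 5 h at 37 C, 23 nL compound is pinned in. Plates stay at 37 C for 40 h with fluorescence read at 0h, 8h, 16h, 24h, 32h and 40h.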

[15] = molecular target: Thyrotropin-releasing hormone receptor (Homo sapiens) (UniProt P34981); test: qHTS assay to identify small molecule agonists of the thyrotropin-releasing hormone receptor (TRHR) signaling pathway (AID 1346891; calls by dose curve;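 also: HEK293 cells expressing TRHR with calcium dye readout; series mostly up to about 58 µM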)
Summary of the method: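 Compounds were tested as agonists at 15 concentrations, in triplicate, on TRHR-Hek293 cells; calcium-sensitive dye fluorescence was recorded for 3 min following addition.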

[16] = molecular target: Cytochrome P450 2D6 (Homo sapiens) (UniProt P10635); test: Cytochrome P450 Family 2 Subfamily D Member 6 (CYP2D6) small molecule antagonists: luciferase reporter qHTS assay (AID 1671196); also: nearly all actives have a fitted effect of over 50% in size; also: potency is read from the fitted curve at half-maximal effect; as to activity change, negative = inhibition: series mostly up to about 120 µM
Summary of the method: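 Enzyme and proluciferin substrate were first combined with test chemical for 10 min at room temperature. Adding NADPH regeneration solution started a 1 h reaction, stopped with luciferin detection reagent and read by luminescence 20 min later.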

[17] = molecular target: Cytochrome P450 3A4 (Homo sapiens) (UniProt P08684); test: Cytochrome P450 Family 3 Subfamily A Member 4 (CYP3A4) small molecule antagonists: luciferase reporter qHTS assay (AID 1671201); also: nearly all actives have a fitted effect of over 50% in size; also: potency is read from the fitted curve at half-maximal effect; as to activity change, negative = inhibition: series mostly up to about 120 µM
Summary of the method: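 Relative luminescence units after 20 min with luciferin detection reagent served as read-out. Beforehand, CYP3A4 turned over a proluciferin substrate for 1 h at room temperature with NADPH regeneration, following 10 min compound preincubation.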

[18] = qHTS assay for small molecule agonists of the p53 signaling pathway (AID 651631; calls by dose curve; also: nearly all actives have a fitted effect of over 15% in size)
Summary of the method: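 Testing took place in human colorectal HCT-116 cells with stable p53RE-driven beta-lactamase. After 16 h of compound exposure at 37 °C, a FRET substrate was added and fluorescence recorded 2 h later.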

[19] = qHTS assay to identify small molecule antagonists of the constitutive androstane receptor (CAR) signaling pathway - cell viability counter screen (AID 1224837); also: nearly all actives have a fitted effect of over 45% in size; also: potency is read from the fitted curve at half-maximal effect; as to activity change, negative = cytotoxicity: series mostly up to about 92 µM
Summary of the method: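 Viability was measured with CellTiter-Fluor in a HepG2 line carrying stably transfected hCAR and a CYP2B6-2.2kb construct. Cells were exposed for 23 hr at 37 C to 15 compound concentrations with 50 nM CITCO as agonist.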

[20] = qHTS assay to identify small molecule agonists of the androgen receptor (AR) signaling pathway in the presence of an antagonist - cell viability counter screen (AID 1259379); also: nearly all actives have a fitted effect of over 25% in size; also: potency is read from the fitted curve at half-maximal effect;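 as to activity change, negative = cytotoxicity: MDA-kb2 human breast cancer cells carrying an MMTV luciferase reporter; series mostly up to about 92 µM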
Summary of the method: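 Cytotoxicity is assessed by CellTiter-Fluor in MDA-kb2 cells carrying an MMTV-driven luciferase reporter. Cells receive 3.0uM nilutamide plus compounds at 15 concentrations and incubate 16 hr at 37C without CO2 before fluorescence reading.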
% is scaled to controls: 0 for no effect and ±100 for the full control effect.

Thyrotropin-releasing hormone receptor (Homo sapiens), sequence (P34981 whole entry, looked up): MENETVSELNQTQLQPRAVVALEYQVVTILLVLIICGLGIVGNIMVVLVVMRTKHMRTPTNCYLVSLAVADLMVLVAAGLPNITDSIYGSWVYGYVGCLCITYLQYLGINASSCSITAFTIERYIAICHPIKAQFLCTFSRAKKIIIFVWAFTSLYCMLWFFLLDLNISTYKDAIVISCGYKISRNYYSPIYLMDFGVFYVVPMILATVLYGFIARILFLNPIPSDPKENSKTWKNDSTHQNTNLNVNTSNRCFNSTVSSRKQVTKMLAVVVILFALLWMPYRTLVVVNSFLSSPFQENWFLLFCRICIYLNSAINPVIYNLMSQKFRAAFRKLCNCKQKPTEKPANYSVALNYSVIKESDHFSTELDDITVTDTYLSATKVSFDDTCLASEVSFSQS
Cytochrome P450 2D6 (Homo sapiens), sequence (P10635 whole entry, looked up): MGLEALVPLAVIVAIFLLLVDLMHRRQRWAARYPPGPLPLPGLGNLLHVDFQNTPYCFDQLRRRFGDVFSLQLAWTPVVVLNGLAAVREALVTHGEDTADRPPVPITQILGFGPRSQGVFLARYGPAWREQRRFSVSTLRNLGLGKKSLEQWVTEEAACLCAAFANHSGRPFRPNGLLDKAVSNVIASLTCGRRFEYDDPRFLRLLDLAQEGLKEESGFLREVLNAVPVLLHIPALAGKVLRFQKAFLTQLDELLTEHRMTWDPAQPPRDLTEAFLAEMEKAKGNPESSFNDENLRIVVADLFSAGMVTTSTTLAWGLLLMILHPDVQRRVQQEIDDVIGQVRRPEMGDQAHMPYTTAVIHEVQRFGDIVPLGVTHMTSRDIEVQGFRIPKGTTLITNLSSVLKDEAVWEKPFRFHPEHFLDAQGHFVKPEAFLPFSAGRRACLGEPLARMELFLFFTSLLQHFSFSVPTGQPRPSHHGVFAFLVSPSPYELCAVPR
Nuclear receptor subfamily 1 group I member 3 (Homo sapiens), sequence (Q14994 whole entry, looked up): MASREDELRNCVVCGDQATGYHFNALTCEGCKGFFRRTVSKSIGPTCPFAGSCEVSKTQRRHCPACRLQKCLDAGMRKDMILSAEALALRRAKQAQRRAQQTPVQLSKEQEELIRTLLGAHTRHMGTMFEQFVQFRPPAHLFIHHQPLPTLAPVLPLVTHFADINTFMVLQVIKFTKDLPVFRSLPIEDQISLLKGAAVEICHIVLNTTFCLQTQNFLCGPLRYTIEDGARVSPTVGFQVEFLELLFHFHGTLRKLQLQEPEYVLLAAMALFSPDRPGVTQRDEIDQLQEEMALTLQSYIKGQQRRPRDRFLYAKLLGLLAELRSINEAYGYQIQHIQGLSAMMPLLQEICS
Cytochrome P450 3A4 (Homo sapiens), sequence (P08684 whole entry, looked up): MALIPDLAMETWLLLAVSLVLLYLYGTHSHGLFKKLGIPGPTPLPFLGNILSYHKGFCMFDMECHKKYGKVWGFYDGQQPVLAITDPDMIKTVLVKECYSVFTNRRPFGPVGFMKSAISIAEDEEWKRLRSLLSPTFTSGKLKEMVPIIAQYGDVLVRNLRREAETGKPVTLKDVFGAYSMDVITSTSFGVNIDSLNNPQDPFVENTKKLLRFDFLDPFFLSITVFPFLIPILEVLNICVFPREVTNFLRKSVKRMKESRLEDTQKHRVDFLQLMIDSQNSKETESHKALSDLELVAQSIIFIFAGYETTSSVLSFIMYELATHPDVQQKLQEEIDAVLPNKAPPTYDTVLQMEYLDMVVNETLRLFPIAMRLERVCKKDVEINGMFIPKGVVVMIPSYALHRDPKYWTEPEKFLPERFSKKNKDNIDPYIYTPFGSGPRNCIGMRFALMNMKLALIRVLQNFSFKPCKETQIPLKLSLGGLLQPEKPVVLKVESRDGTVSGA

c1ccc2c(c1)Sc1ccccc1N2CC1CN2CCC1CC2 (stereo not drawn)
inactive: outcome [1] | Potency [3] | Potency [4]
active: Potency [2] 19 µM | Potency [5] 23.7 µM | Potency [6] 21.1 µM | Potency [7] 21.1 µM | Potency [8] 26.6 µM | Potency [9] 29.8 µM | Potency [10] 29.8 µM

CCc1cccc(CC)c1N
inactive: Potency [4]

N#Cc1cc([N+](=O)[O-])ccc1N
active: Potency [9] 61.1 µM
inactive: Potency [2] | Potency [3] | Potency [11] | Potency [12] | Potency [13] | Potency [14] | Potency [5] | Potency [6] | Potency [7] | outcome [15] | Potency [16] | Potency [17]

O=C1OC(=O)c2c(Cl)c(Cl)c(Cl)c(Cl)c21
inactive: Potency [18]

COCCOC(=O)c1ccccc1C(=O)OCCOC
inactive: Potency [18]

CC(c1ccccc1)(c1ccc(O)cc1)c1ccc(O)cc1
active: Potency [11] 54.9 µM | Potency [5] 54.5 µM | Potency [6] 61.1 µM | Potency [9] 68.6 µM | Potency [17] 25.2 µM
inactive: Potency [19] | Potency [13] | outcome [15]

CC1COC(Cn2cncn2)(c2ccc(Oc3ccc(Cl)cc3)cc2Cl)O1 (stereo not drawn)
inactive: outcome [1] | Potency [3] | Potency [11] | Potency [14]
active: Potency [12] 21.9 µM | Potency [20] 48.6 µM | Potency [8] 21.7 µM | Potency [9] 24.3 µM | Potency [10] 43.3 µM | Potency [16] 39.9 µM | Potency [17] 0.0796 µM

CC(C)(C)c1cc(C(C)(C)C)c(O)c(C(C)(C)C)c1
active: Potency [4] 8.63 µM

CCCCC(CC)COC(=O)c1ccc(C(=O)OCC(CC)CCCC)cc1 (stereo not drawn)
inactive: Potency [18]

Oc1c(I)cc(I)cc1I
active: Potency [11] 38.9 µM
inactive: Potency [19] | Potency [12] | Potency [13] | Potency [14] | Potency [20] | Potency [7] | Potency [10]

OC(Cc1ccccc1Cl)(Cn1[nH]cnc1=S)C1(Cl)CC1 (stereo not drawn)
active: Potency [17] 5.64 µM
inactive: Potency [3] | Potency [19] | Potency [4] | Potency [11] | Potency [13] | Potency [14] | Potency [6] | Potency [7] | outcome [15] | Potency [8] | Potency [10]

CCOC(=O)C(O)(c1ccc(Cl)cc1)c1ccc(Cl)cc1
inactive: outcome [1] | Potency [19] | Potency [11] | Potency [13] | Potency [20] | Potency [6] | Potency [7] | outcome [15] | Potency [17]
active: Potency [2] 31.2 µM and 43.6 µM | Potency [4] 55 µM and 54.5 µM | Potency [12] 19.7 µM and 34.7 µM | Potency [9] 61.8 µM

O=S(=O)(C(Cl)(Cl)Cl)C(Cl)(Cl)Cl
inactive: Potency [4] | Potency [7]
active: Potency [2] 21.9 µM | Potency [3] 61.1 µM | Potency [19] 30.6 µM | Potency [11] 12.3 µM | Potency [12] 12.3 µM | Potency [13] 38.9 µM | Potency [14] 21.9 µM | Potency [20] 61.1 µM | Potency [5] 21.7 µM | Potency [8] 61.1 µM | Potency [9] 8.63 µM | Potency [10] 61.1 µM | Potency [17] 2 µM

O=C(Nc1ccccc1-c1ccc(Cl)cc1)c1cccnc1Cl
active: Potency [5] 14.5 µM | Potency [16] 30.4 µM
inactive: outcome [1] | Potency [3] | Potency [19] | Potency [13] | Potency [20] | outcome [15] | Potency [8] | Potency [10]

CCCCC(CC)COC(=O)CCCCC(=O)OCC(CC)CCCC (stereo not drawn)
inactive: Potency [18]

CNC(=O)Oc1cc(C)c(SC)c(C)c1
active: Potency [4] 61.1 µM | Potency [14] 21.9 µM | Potency [9] 54.5 µM
inactive: Potency [2] | Potency [3] | Potency [19] | Potency [13] | Potency [20] | Potency [6] | Potency [7] | outcome [15] | Potency [8] | Potency [10] | Potency [16]

COc1cc(OC)c(OC)cc1C=O
active: Potency [16] 19.4 µM
inactive: outcome [1] | Potency [2] | Potency [3] | Potency [19] | Potency [4] | Potency [13] | Potency [14] | Potency [20] | outcome [15]

Cc1ccc2nc3sc(=O)sc3nc2c1
active: Potency [11] 7.37 µM | Potency [9] 5.8 µM
inactive: activity change, negative = cytotoxicity [2] -5.08% [at 15.8 µM] | activity change, negative = cytotoxicity [3] 1.22% [at 19 µM] | activity change, negative = cytotoxicity [19] 11.8% [at 19 µM] | activation [4] 7.43% [at 19 µM] | activity change, negative = cytotoxicity [12] 3.61% [at 15.8 µM] | viability change, negative = cytotoxic [13] 3.11% [at 15.8 µM] | activity change [14] -5.16% [at 15.8 µM, hits give high values] | activity change, negative = cytotoxicity [20] -12.9% [at 19 µM] | activity change, negative = cytotoxicity [6] -3.52% [at 19 µM] | activity change, negative = cytotoxicity [7] -19.3% [at 18.9 µM] | activation [15] -0.107% [at 11.8 µM] | activity change, negative = cytotoxicity [8] -12.4% [at 19 µM] | activity change, negative = cytotoxicity [10] -0.0724% [at 19 µM] | activity change, negative = inhibition [16] 1.42% [at 23.6 µM] | activity change, negative = inhibition [17] 0.418% [at 23.6 µM]

Nc1ccc(Cl)cc1[N+](=O)[O-]
inactive: Potency [18]

Nc1ccc([N+](=O)[O-])cc1
inactive: outcome [1] | Potency [13]
active: Potency [19] 30.6 µM | Potency [12] 21.9 µM | Potency [14] 49 µM | Potency [20] 30.6 µM | Potency [5] 27.3 µM | Potency [7] 8.63 µM | Potency [8] 34.4 µM | Potency [9] 43.3 µM | Potency [10] 40.9 µM | Potency [16] 50.2 µM

O=[N+]([O-])c1c(Cl)c(Cl)cc(Cl)c1Cl
inactive: outcome [1] | Potency [3] | Potency [19] | Potency [11] | Potency [12] | Potency [13] | Potency [20] | Potency [6] | Potency [7] | Potency [8] | Potency [9] | Potency [10] | Potency [17]
active: Potency [14] 49 µM | Potency [16] 35.6 µM

CCN(CC)C(=O)Cl
inactive: Potency [2] | Potency [3] | Potency [19] | Potency [4] | Potency [11] | Potency [12] | Potency [13] | Potency [14] | Potency [20] | Potency [5] | Potency [6] | Potency [7] | outcome [15] | Potency [8] | Potency [9] | Potency [10] | Potency [16] | Potency [17]
